# According to PubChem BioAssay (NCATS):
# Inconclusive results are not listed. Where a call stands in place of a potency, no number is given. Activity calls are given as the source filed them. Calls follow the shape of the dose curve; as a rule, active = well fitted curve in the direction sought with a large enough effect; inconclusive = small, poorly fitted or top-dose-only effect, or another doubt; inactive = no such curve, though single readings can be large; an effect the other way counts as inactive or inconclusive.
# Key:
# [1] = Confirmation and Secondary Assay for Modulators of Hemoglobin Beta Chain Splicing at IVS2 654 locus (AID 910);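 also: HeLa cells stably carrying EGFP split by mutant beta-globin IVS2-654 intron; per-well total GFP intensity by laser scanning cytometry after 2-day treatment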
# Procedure, shortened: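 Readout: per-well total peak green fluorescence (488 nm ex, 500–520 nm em) from objects 5–250 µm, reflecting correct splicing of an EGFP-654 reporter. Compounds were applied for 2 days at 37 °C to overnight-plated HeLa EGFP-654 cells; controls were DMSO and 500 nM IVS2-654 PNA.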
# [2] = Confirmation and Secondary Assay for Modulators of Hemoglobin Beta Chain Splicing at IVS2 705 locus (AID 930);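 also: HeLa cells stably expressing the EGFP-705 splicing reporter; GFP fluorescence per well restored by corrected splicing of the IVS2-705 intron in EGFP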
# Procedure, shortened: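 HeLa IVS2-705 EGFP reporter cells, 500/well, compound 2 d at 37C; correct splicing yields fluorescent EGFP. Control: 500 nM antisense PNA. Read-out: total peak GFP intensity.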
# [3] = test system: CP297; assay: qHTS profiling for inhibitors of Plasmodium falciparum proliferation (AID 504749); also: nearly all actives have a fitted effect of over 60% in size; also: potency is read from the fitted curve at half-maximal effect; details: P. falciparum in erythrocytes, SYBR Green DNA, 72 h; series mostly up to 28.7 µM
# Procedure, shortened: (§1)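 SYBR Green fluorescence of parasite DNA, read after lysis and overnight dark incubation, measured growth over 72 h in erythrocyte culture at 0.3% parasitemia and 2.5% hematocrit. Data normalised to DMSO and 0.29 uM artemisinin, with plate-drift correction.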
# [4] = molecular target: Ubiquitin carboxyl-terminal hydrolase 1 (Homo sapiens) (UniProt O94782); assay: Inhibitors of USP1/UAF1: Pilot qHTS (AID 504865);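 also: rhodamine fluorescence freed from ubiquitin-rhodamine substrate followed over time; top concentration of the series differs between compounds; nearly all actives have a fitted effect of over 35% in size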
# Sequence of Ubiquitin carboxyl-terminal hydrolase 1 (Homo sapiens) (O94782 whole entry, looked up): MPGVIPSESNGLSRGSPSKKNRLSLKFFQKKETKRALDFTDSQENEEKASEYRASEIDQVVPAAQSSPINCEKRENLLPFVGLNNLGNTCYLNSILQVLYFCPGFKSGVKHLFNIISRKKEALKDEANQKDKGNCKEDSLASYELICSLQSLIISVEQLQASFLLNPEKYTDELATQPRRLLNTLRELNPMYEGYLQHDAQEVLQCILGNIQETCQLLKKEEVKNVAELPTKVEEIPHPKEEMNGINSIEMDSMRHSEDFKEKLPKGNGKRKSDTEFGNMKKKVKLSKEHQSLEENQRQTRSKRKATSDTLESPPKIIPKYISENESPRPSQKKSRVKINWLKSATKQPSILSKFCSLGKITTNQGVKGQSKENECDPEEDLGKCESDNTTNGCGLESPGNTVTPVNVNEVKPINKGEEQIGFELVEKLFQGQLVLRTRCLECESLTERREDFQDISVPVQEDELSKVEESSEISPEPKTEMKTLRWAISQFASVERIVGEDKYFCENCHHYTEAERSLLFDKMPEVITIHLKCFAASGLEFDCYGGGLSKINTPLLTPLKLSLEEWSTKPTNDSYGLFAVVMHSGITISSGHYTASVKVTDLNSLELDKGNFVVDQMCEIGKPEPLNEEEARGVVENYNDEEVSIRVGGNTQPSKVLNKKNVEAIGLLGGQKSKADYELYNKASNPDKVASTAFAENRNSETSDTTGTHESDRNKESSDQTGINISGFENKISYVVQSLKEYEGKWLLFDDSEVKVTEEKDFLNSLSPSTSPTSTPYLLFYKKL
# Procedure, shortened: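 Kinetic fluorescence assay: 1nM USP1/UAF1, 15 min compound preincubation, then 150nM Ub-Rho; 480/540 nm.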
# [5] = test system: DIV17; assay: qHTS profiling for inhibitors of Plasmodium falciparum proliferation (AID 504749); also: nearly all actives have a fitted effect of over 60% in size; also: potency is read from the fitted curve at half-maximal effect; details: P. falciparum in erythrocytes, SYBR Green DNA, 72 h; series mostly up to 28.7 µM
# Procedure, shortened: as §1
# [6] = test system: TAB109; assay: as above; details: P. falciparum in erythrocytes, SYBR Green DNA, 72 h; series mostly up to 28.7 µM
# Procedure, shortened: as §1
# [7] = test system: CP237; assay: as above; details: P. falciparum in erythrocytes, SYBR Green DNA, 72 h; series mostly up to 28.7 µM
# Procedure, shortened: as §1
# [8] = test system: CP268; assay: as above; details: P. falciparum in erythrocytes, SYBR Green DNA, 72 h; series mostly up to 28.7 µM
# Procedure, shortened: as §1
# [9] = test system: CP286; assay: as above; details: P. falciparum in erythrocytes, SYBR Green DNA, 72 h; series mostly up to 28.7 µM
# Procedure, shortened: as §1
# [10] = test system: HB3; assay: as above; details: P. falciparum in erythrocytes, SYBR Green DNA, 72 h; series mostly up to 28.7 µM
# Procedure, shortened: as §1
# [11] = test system: PC15; assay: as above; details: P. falciparum in erythrocytes, SYBR Green DNA, 72 h; series mostly up to 28.7 µM
# Procedure, shortened: as §1
# [12] = test system: TAB113; assay: as above; details: P. falciparum in erythrocytes, SYBR Green DNA, 72 h; series mostly up to 28.7 µM
# Procedure, shortened: as §1
# [13] = molecular target: Pyruvate kinase (Leishmania mexicana) (UniProt Q27686); assay: qHTS Validation Assay for Activators of Leishmania Mexicana Pyruvate Kinase (AID 959)
# Sequence of Pyruvate kinase (Leishmania mexicana) (Q27686 2-499 E452W): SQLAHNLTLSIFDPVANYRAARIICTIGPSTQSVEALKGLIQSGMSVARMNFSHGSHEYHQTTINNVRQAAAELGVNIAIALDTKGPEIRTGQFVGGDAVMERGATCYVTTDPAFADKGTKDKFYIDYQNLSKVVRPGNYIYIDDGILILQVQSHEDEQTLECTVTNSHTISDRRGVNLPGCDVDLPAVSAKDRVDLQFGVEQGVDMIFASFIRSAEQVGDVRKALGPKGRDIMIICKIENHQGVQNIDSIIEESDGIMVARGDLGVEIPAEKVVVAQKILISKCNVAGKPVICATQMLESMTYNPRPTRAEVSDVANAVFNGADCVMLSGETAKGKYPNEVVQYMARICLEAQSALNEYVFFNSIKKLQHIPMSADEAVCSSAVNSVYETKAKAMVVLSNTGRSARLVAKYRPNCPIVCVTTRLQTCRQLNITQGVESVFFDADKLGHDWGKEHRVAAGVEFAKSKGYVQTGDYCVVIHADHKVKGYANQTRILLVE
# Procedure, shortened: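 Eight-point qHTS titrations; enzyme 0.2 nM LmPYK (E451W mutant); substrates 0.5 mM PEP, 0.1 mM ADP; 7 mM MgCl2; 1 h room temperature; PKLight luminescence normalized to neutral control.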
structure (smiles),measurement,setting,value
Nc1nc(Cl)nc2c1ncn2[C@@H]1O[C@@H](CO)[C@@H](O)[C@H]1O,outcome,[1],inactive
same,outcome,[2],inactive
C[C@@H]1C[C@H]2[C@H]3C[C@@H](F)C4=CC(=O)C=C[C@]4(C)[C@@]3(Cl)[C@@H](O)C[C@@]2(C)[C@@H]1C(=O)COC(=O)C(C)(C)C,Potency,[3],inactive
C[C@H]1C[C@@H]2[C@H]3CCC4=CC(=O)C=C[C@@]4(C)[C@@]3(Cl)[C@@H](O)C[C@]2(C)[C@]1(OC(=O)c1ccco1)C(=O)CCl,Potency,[4],inactive
same,Potency,[5],7.21 µM (active)
same,Potency,[6],3.55 µM (active)
CO/N=C(\C(=O)N[C@@H]1C(=O)N2C(C(=O)[O-])=C(C[N+]3(C)CCCC3)CS[C@@H]12)c1csc(N)n1,Potency,[7],inactive
same,Potency,[8],inactive
same,Potency,[9],inactive
same,Potency,[3],inactive
same,Potency,[5],inactive
same,Potency,[10],inactive
same,Potency,[11],inactive
same,Potency,[12],inactive
C=C(NC(=O)C(=C)NC(=O)c1csc(C2=N[C@@H]3c4csc(n4)[C@@H]4NC(=O)c5csc(n5)[C@@H]([C@](C)(O)[C@H](C)O)NC(=O)[C@@H]5CSC(=N5)/C(=C/C)NC(=O)[C@@H]([C@H](C)O)NC(=O)c5csc(n5)[C@]3(CC2)NC(=O)[C@@H](C)NC(=O)C(=C)NC(=O)[C@@H](C)NC(=O)[C@@H]([C@@H](C)CC)N[C@H]2C=Cc3c([C@H](C)O)cc(nc3[C@@H]2O)C(=O)O[C@H]4C)n1)C(N)=O,Potency,[11],inactive
same,Potency,[6],0.398 µM (active)
N.N.N.N.N.N.N.N.N.N.N.N.N.N.O.O.[Ru].[Ru].[Ru],Potency,[13],inactive
